Only a selection was taken, and hits are over-represented in it overall.
Sm TGR inh: S. mansoni TGR enzyme inhibition | Q962Y6 | purified TGR, DTNB reduction, TNB absorbance 405 nm | Potency, µM (doses to about 114 µM), inactives show at the top dose activity change, negative = inhibition, hits mostly inhibitors | 360,000 compounds, 3% hits | AID 485364; also: potency is read from the fitted curve at half-maximal effect; % is scaled to controls: 0 for no effect and ±100 for the full control effect; nearly all actives have a fitted effect of over 60% in size
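TGR 20 nM + NADPH 100 uM (dispensed conc.), cpd preinc 15 min RT; start with NADPH (500 uM addition) then DTNB (15 mM addition). Kinetic TNB absorbance, 405 nm filter. Four-parameter Hill fit across titration.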
Shiga toxin inh: Shiga toxin inhibition | Vero cells, Shiga toxin protein synthesis inhibition reporter | inhibition, % at 38.7 µM | 290,000 compounds, 9.2% hits | AID 2315; in the data active = inhibition mostly above about 28%, no sharp cut-off; inactive = mostly below about 43%; also: 0% is about no effect
LmPK inh: blocks Leishmania mexicana pyruvate kinase activity | purified LmPK, Kinase-Glo ATP luminescence, 1 h | Q27686 | Potency, µM (highest dose often 57.5 µM), for the others: top-dose activity change, negative = inhibition, actives largely listed as inhibitors | AID 1721 | 290,000 compounds, 0.37% hits; also: potency is read from the fitted curve at half-maximal effect; % is scaled to controls: 0 for no effect and ±100 for the full control effect
Target sequence (Q27686 whole entry, looked up): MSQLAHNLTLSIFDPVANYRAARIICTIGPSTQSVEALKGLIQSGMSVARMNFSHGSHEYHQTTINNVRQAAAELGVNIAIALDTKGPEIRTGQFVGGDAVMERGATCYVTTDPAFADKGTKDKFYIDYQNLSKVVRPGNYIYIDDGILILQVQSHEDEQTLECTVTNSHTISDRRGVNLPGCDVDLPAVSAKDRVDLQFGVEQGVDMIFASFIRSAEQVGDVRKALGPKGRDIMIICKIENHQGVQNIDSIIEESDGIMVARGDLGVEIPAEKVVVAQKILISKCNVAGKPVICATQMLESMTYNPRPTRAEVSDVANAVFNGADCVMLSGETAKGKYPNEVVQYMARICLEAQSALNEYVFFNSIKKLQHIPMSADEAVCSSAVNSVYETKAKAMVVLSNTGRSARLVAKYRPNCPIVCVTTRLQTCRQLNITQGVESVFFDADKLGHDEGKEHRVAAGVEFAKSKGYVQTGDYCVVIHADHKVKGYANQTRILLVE
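ATP generated from ADP (0.1 mM) and PEP (0.5 mM) by 0.1 nM LmPK over 1 h at room temperature (pH 7.2 imidazole buffer) was detected by coupled luciferase luminescence. Values were normalized to uninhibited and no-enzyme wells.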
Giardia FBPA inh: Giardia lamblia aldolase inhibition; purified Giardia FBPA; 290,000 compounds, 0.71% hits; Potency, µM (doses to about 59.6 µM), without a hit: at the highest dose activity, negative = inhibition, most hits filed as inhibitors; AID 2451; A8B2U2; also: potency is read from the fitted curve at half-maximal effect; % is scaled to controls: 0 for no effect and ±100 for the full control effect; nearly all actives have a fitted effect of over 55% in size
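40 nM FBPA preincubated 10 min at RT with compound (up to 57.5 uM final), then substrate plus GAPDH/TPI/NAD/arsenate coupling and diaphorase/resazurin added. Fluorescence read after 20 min at RT, 525/598 nm.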
CHX counter: counter-screen for Shiga toxin inhibitors: cycloheximide protein synthesis inhibition; cell reporter, cycloheximide protein synthesis inhibition counterscreen; max response, %; 300,000 compounds, 12% hits; in the data active = max response mostly above about 13%, no sharp cut-off; inactive = mostly below about 14%; also: read at 38.3 µM for the half of the compounds with a filed dose; 0% is about no effect
Tb PYK inh: blocks Trypanosoma brucei pyruvate kinase | Q57TT1 | TbPYK enzyme, Kinase-Glo Plus ATP luminescence, 45 min | Potency, µM (doses to about 76.8 µM), for the others: at the top dose activity, negative = inhibition, most hits filed as inhibitors | 410,000 compounds, 0.12% hits | AID 624173; also: potency is read from the fitted curve at half-maximal effect; % is scaled to controls: 0 for no effect and ±100 for the full control effect; nearly all actives have a fitted effect of over 50% in size
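Enzyme and substrate buffer are dispensed first and compound is pin-transferred. ADP at 130 uM final then starts the reaction, which runs 45 min at room temperature. Detection reagent is added for 10 min before luminescence is imaged.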
* marks the source's active call; other numbers are inactive results; u = inconclusive; x = no result given. Unless noted, calls follow the shape of the dose curve; as a rule, active = well fitted curve in the direction sought with a large enough effect; inconclusive = small, poorly fitted or top-dose-only effect, or another doubt; inactive = no such curve, though single readings can be large; an effect the other way counts as inactive or inconclusive.

SMILES | Sm TGR inh | Shiga toxin inh | LmPK inh | Giardia FBPA inh | CHX counter | Tb PYK inh
COc1ccc(/C=N/Nc2nncc3ccccc23)cc1 | 0% | 9 | 11µM* | -1% | 25* | u
O=C(COc1ccccc1Cl)NC(=S)N1CCc2ccccc21 | -12% | 57 | -4% | x | 50* | 1%
COc1cccc(-n2nnnc2SCC(=O)Nc2nc3c(s2)CCCC3)c1 | -8% | 87* | 7% | 2% | 25* | -15%
CCOc1cccc(C(=O)Nc2ccc3c(c2)OCCO3)c1 | 3% | 37 | 2% | -2% | 36* | -17%
COc1ccc(OC)c(C2C(C(C)=O)=C(O)C(=O)N2CCN2CCOCC2)c1 (configuration not stated) | u | 22 | -1% | u | -1 | -5%
Cc1cccc(NC(=O)CCCc2ccccc2)c1 | 2% | 73* | 0% | -4% | 57* | 7%
COC(=O)c1ccccc1-n1c(CCC(=O)O)ccc1-c1ccccc1 | 45µM* | 3 | 2% | 10% | 8 | -5%
COc1cccc(C2=Nc3cccc4cccc(c34)N2)c1 | -20% | 16 | 0% | u | 14* | -8%
O=C(Nc1ccc(F)cc1)c1ccc2snnc2c1 | 0% | 52* | 3% | -3% | 29* | 0%
COc1ccc(C2CC(=O)Oc3c(C(CCN4CCOCC4)c4ccc5c(c4)OCO5)c(OC)cc(OC)c32)cc1 (configuration not stated) | x | -8 | x | -12% | -7 | x
O=C(N/N=C/c1cccc(Oc2ccccc2)c1)c1cc[n+]([O-])cc1 | 65% | 13 | 2% | -4% | 2 | 3%
COc1cccc(C(=O)Nc2ccc(NC(=O)C3C4C=CC(C4)C3C(=O)O)cc2)c1 (configuration not stated) | 11% | 142* | -2% | x | 41* | 1%
Cc1ccc(NC(=O)CCC(=O)OCC(=O)c2ccc(Oc3ccc([N+](=O)[O-])cc3)cc2)cc1C | -24% | -10 | 1% | 3% | 1 | -19%
COc1ccc(C(=O)NCCS(=O)(=O)NCc2ccc(C)cc2)cc1 | -2% | x | x | x | x | 0%
COc1ccc(C(=O)Nc2cccc(C(=O)OCc3cc(=O)n4nc(C5CC5)sc4n3)c2)cc1 | -10% | x | x | x | x | -3%
COc1ccc(OC)c(S(=O)(=O)NCCc2sc(-c3cccnc3)nc2C)c1 | -24% | x | x | x | x | 6%
O=C1NC(c2ccc(Br)cc2)=N/C1=C/c1ccco1 | u | 63* | -3% | u | 41* | -5%
CCN(C(=O)COC(=O)/C=C/c1ccco1)C1CCCCC1 | x | x | x | x | x | 1%
S=C(N/N=C/c1ccco1)NC1CC2CCC1C2 (configuration not stated) | u | 73* | -1% | 24% | 44* | 9%
CCc1ccc(NC(=O)[C@H](NC(=O)[C@@H]2Cc3ccccc3CN2)c2ccccc2)cc1 | -3% | 19 | 4% | x | 28* | 0%
COc1cc(SC)ccc1C(=O)Nc1ccc(C)cc1C | -4% | 106* | 0% | -1% | 47* | 5%
COc1ccc(C)cc1-n1nnnc1SCC(=O)NC1CCS(=O)(=O)C1 (configuration not stated) | 0% | x | x | x | x | 3%
O=C(N/N=C/c1cccc(Cl)c1)c1c(O)c2c([nH]c1=O)CCCC2 | 12% | 47 | 2% | 0% | 18* | 1%
CCC(=O)Nc1c(C)nn(-c2ccc(C)c(C)c2)c1C | 1% | 65* | 3% | -1% | 22* | -3%
Cn1c(NC(=O)c2ccco2)c(-c2ccccc2)c(=O)c2ccccc21 | -28% | -15 | 4% | -19% | 4 | -8%
SMILES | Sm TGR inh | Shiga toxin inh | LmPK inh | Giardia FBPA inh | CHX counter | Tb PYK inh
COc1ccc(N(CC(=O)Nc2ccc(C)c(C)c2)S(=O)(=O)c2ccc(C)cc2)cc1OC | -2% | x | x | x | x | 0%
COc1ccc(NC(=S)Nc2cccc(Cl)c2)cc1OC | x | -7 | 1% | -18% | -2 | 1%
CCCn1c(-c2ccc(F)cc2)nc2c(N3CCCN(Cc4ccccc4)CC3)nc(C)nc21 | x | x | x | -5% | x | x
N#Cc1nc(-c2cccc3ccccc23)oc1NCC#CCOC(=O)c1cccs1 | -33% | x | x | x | x | x
O=S(=O)(Nc1ccc(F)cc1F)c1ccc(-n2cccn2)cc1 | 0% | x | x | x | x | -1%
Cc1ccc(NC(=O)c2ccc(COc3ccccc3)o2)nc1 | 1% | 55* | -4% | x | 26* | -3%
COC(=O)c1ccc(CSc2nnc(NC(=O)C3CC(=O)N(c4ccc5c(c4)OCCO5)C3)s2)cc1 (configuration not stated) | -20% | 2 | 0% | 21% | 20* | 1%
COC(=O)c1ccc(C(c2c(N)n(Cc3ccccc3)c(=O)n(C)c2=O)N2CCOCC2)cc1 (configuration not stated) | 22µM* | 49 | 3% | 0% | 12 | 9%
Cc1cc(C)cc(NC(=O)c2cccc(C(=O)Nc3cc(C)cc(C)c3)c2)c1 | -4% | x | x | x | x | 1%
Nc1ccc(C(=O)Nc2nc3ccccc3s2)cc1 | 8% | 42* | -29% | -3% | 41* | -1%
Cc1ccc(NCCC(=O)c2ccc(Br)cc2)cc1 | 7.1µM* | -25 | 0% | 5% | 6 | 5%
Cc1ccc(N2CCN(C(=O)CCc3c(C)nc4ncnn4c3C)CC2)c(C)c1 | 9% | x | x | x | x | 2%
COc1ccc(Cc2nc3ccc(C(=O)N(C)CCn4ccnc4)cc3o2)cc1OC | 6% | 63* | -3% | -2% | 77* | -3%
O=C(Cn1ncc(N2CCCC2)c(Cl)c1=O)c1ccc(Cl)cc1 | 1% | 90* | -2% | -2% | 38* | 6%
CCc1ccc(NC(=O)COCc2cc(-c3ccc(F)cc3)on2)cc1 | 2% | x | x | x | x | 6%
COc1ccc(S(=O)(=O)N2CCC(C(=O)NCCCc3ccccc3)CC2)cc1 | 0% | -7 | 1% | x | 13 | 2%
COC(=O)c1ccc(OC)c(Cn2c(=O)n(-c3cccc(Cl)c3)c(=O)c3c2c2cc(C)ccc2n3C)c1 | -5% | x | x | x | x | 3%
Cc1csc(NC(=O)c2cc(C)nc3ccccc23)n1 | 0% | -7 | 7% | -7% | -2 | 0%
CCC(=O)N1CCC(c2ccc(OC)cc2)=N1 | -1% | 38* | -5% | 2% | 36* | -1%
COc1ccc(C(=O)CC(=O)C(=O)Nc2ccc(C)c(Cl)c2)cc1 | -19% | 29 | -3% | -16% | 23* | -4%

From PubChem BioAssay
